Assay results from PubChem BioAssay (Tox21).
Results filed as inconclusive are left out. Where a call stands in place of a potency, no number is given. Active and inactive are the calls of the source. Calls come from the whole dose curve; as a rule, active = well fitted cell-killing curve with a large enough effect in the repeat runs; inconclusive = weak or mixed curves, or effect the other way; inactive = flat fitted curve, though single readings scatter.

Assay: Human pregnane X receptor (PXR) small molecule agonists, qHTS cell viability counter screen (AID 1346977); note: nearly all actives have a fitted effect of over 50% in size
Conditions: PXR-Luc HepG2 viability, CellTiter-Fluor, 24 h; series mostly up to 92.4 µM
Procedure, shortened: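 HepG2 cells stably carrying the PXR-Luc reporter are cultured with 5% charcoal-stripped FBS and treated with compounds for 24hr. CellTiter-Fluor is added at 23hr and fluorescence is read after 1hr.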

Row | Structure (SMILES) | Potency | activity change, negative = cytotoxicity
1 | O=C1NC(=O)c2cccc3cccc1c23 | inactive | –
2 | SCCc1cnccn1 | inactive | –
3 | CCCCCCC(CO)CCCC (stereo not drawn) | inactive | –
4 | CCN(CC)CC(=O)Nc1c(C)cccc1C(=O)OC | inactive | –
5 | O=S(=O)(Cl)c1c(Cl)cccc1Cl | inactive | –
6 | CCC(CO)(CO)CO | inactive | –
7 | c1ccc(CNc2ncnc3c2ncn3C2CCCCO2)cc1 (stereo not drawn) | inactive | –
8 | CC1CCC(C(C)CS)CC1S (stereo not drawn) | inactive | –
9 | CC(=O)C(C)=O | inactive | –
10 | COc1ccc(C)cc1 | inactive | –
11 | CC(C)(C)CCCCCCOC(=O)c1ccccc1C(=O)OCCCCCCC(C)(C)C | inactive | –
12 | COC(OC)OC | inactive | –
13 | CC(=O)c1ccc[nH]1 | inactive | –
14 | Cc1cccc(C)c1NC(=O)c1cc(S(N)(=O)=O)c(Cl)cc1O | inactive | –
15 | CCN(CC)c1cccc(O)c1 | inactive | –
16 | O=C(O)CCC(=O)OC[C@@H](NC(=O)C(Cl)Cl)[C@H](O)c1ccc([N+](=O)[O-])cc1 | inactive | –
17 | CC(C)(O)CCc1ccccc1 | inactive | –
18 | CC1C(C)(C)C2=C(C(=O)CCC2)C1(C)C (stereo not drawn) | inactive | –
19 | CCOC(=O)Oc1ccc(CCNC(=O)[C@H](CCSC)NC(C)=O)cc1OC(=O)OCC | inactive | –
20 | C[C@@H]1C[C@H]2[C@@H]3CCC4=CC(=O)C=C[C@]4(C)[C@@]3(F)[C@@H](O)C[C@]2(C)[C@@]1(O)C(=O)COP(=O)(O)O | inactive | –
21 | O=C1[C@@H]2[C@H]3CC[C@H](C3)[C@@H]2C(=O)N1CCCCN1CCN(c2ncccn2)CC1 | inactive | –
22 | CC1=CC[C@@]23C[C@@H]1C(C)(C)[C@@H]2CC[C@H]3C | inactive | –
23 | CCCCCCCCCCCCCOC(=O)CCSCCC(=O)OCCCCCCCCCCCCC | – | -0.253% [at 19 µM] (inactive)
